ChEMBL document CHEMBL3988442, “University of Dundee, Small-Polar-MMV Screening Library” (2021)
In all, about 69,000 compounds went through this assay and about 950 (1.4%) showed an effect of 50% or more. The entries come from a sample that favours strong results as a whole.

Each compound was assayed on Mycobacterium tuberculosis (assay: Cornell M. t heat shock assay; further: in the data most compounds retested in dose-response had high values).
Format: functional, organism-based
Design: dose or concentration left out as unconfirmed
Cn1cc(CN2C[C@@H]3COC[C@@H](C(=O)N4CCCCO4)[C@@H]3C2)cn1.O=C(O)C(F)(F)F.O=C(O)C(F)(F)F was tested, and the “Percent Effect” value was 6.742%. With Cc1nc(C)n(CC2CCCN2Cc2nc3ccccc3nc2C)n1 (stereo unspecified) the “Percent Effect” value was -3.804%. In the case of CN(C)C(=O)CN1CCC2(CCCN(Cc3cccn3C)C2)C1=O.O=C(O)C(F)(F)F (stereo unspecified), the “Percent Effect” value is reported as 8.62%. With Cn1cc(CN2CCCC23CCN(C(=O)c2cccs2)CC3)cn1.O=C(O)C(F)(F)F the “Percent Effect” value was -13.39%. For CCCNCc1ncc(C)c(OC)c1C, the “Percent Effect” value was -10.29%. With CSc1ccc(C(=O)N2CC(=O)N(CC(C)(C)C)CC(O)C2)cc1 (stereo unspecified) the “Percent Effect” value was 67.49%. With CC(C)NC(=O)c1csc(NC2CC2)n1 the “Percent Effect” value was 28.59%. Cc1nc(CN2C(=O)C[C@H]3[C@H]2CCN3CC2CCOC2)cs1.O=C(O)C(F)(F)F (stereo partly specified) was tested, and the “Percent Effect” value was -4.028%. For Cl.NC1CCc2nc(-c3cccnc3)nc(Nc3ccc(F)cc3)c2C1 (stereo unspecified), the “Percent Effect” value was 99.91%. CCOC(=O)[C@]12CCCN(Cc3cccs3)C[C@H]1CN(CC(C)C)C2.O=C(O)C(F)(F)F.O=C(O)C(F)(F)F was tested, and the “Percent Effect” value was 26.18%. In the case of O=C(O)C(F)(F)F.O=C(O)C(F)(F)F.O=C(O)C(F)(F)F.c1ccc(N2CC3(CCN(Cc4cccnc4)C3)C2)nc1, the “Percent Effect” value is reported as -1.371%. In the case of Cc1ccc(NC(=O)C(C)N2CCCN(c3nccs3)CC2)c(C)c1 (stereo unspecified), the “Percent Effect” value is reported as 58.85%. In the case of CCCc1nc(N(C)CCc2noc(C(C)C)n2)c2cnn(C)c2n1, the “Percent Effect” value is reported as -6.302%. In the case of COc1ccccc1N1CCC(NCc2c(C)noc2C)C1 (stereo unspecified), the “Percent Effect” value is reported as -23.49%. For CN(C)c1ccnc(C2CCCN2)n1.Cl (stereo unspecified), the “Percent Effect” value was -9.101%. In the case of O=C(O)C(F)(F)F.O=C(O)C(F)(F)F.c1cncc(-c2ccc3c(c2)CCC32CCN(Cc3ccco3)CC2)c1, the “Percent Effect” value is reported as 104%. In the case of CCCOC1CCCN(c2nc(CC)nc3c2cnn3C)C1 (stereo unspecified), the “Percent Effect” value is reported as 77.82%. Cc1cc(CN2CC[C@H]3C(=O)N(c4ccccc4)CCO[C@H]3C2)no1.O=C(O)C(F)(F)F was tested, and the “Percent Effect” value was -6.692%. COc1coc(CN2CCCC(CCc3ccc(F)cc3)C2)cc1=O (stereo unspecified) was tested, and the “Percent Effect” value was -2.405%. In the case of Cc1cnn(CC2CCCN2Cc2nnc(C3CC3)n2C)c1 (stereo unspecified), the “Percent Effect” value is reported as 10.04%. With COCCN1C[C@H]2CC[C@@H]1CN(CC(=O)Nc1ccn(C)n1)C2 the “Percent Effect” value was -13.49%. For CCCN(Cc1cnc2ccccc2n1)Cc1ccccc1OC, the “Percent Effect” value was 19.04%. With CCC(=O)N1CCc2[nH]cnc2C12CCN(C(=O)CCS(C)(=O)=O)CC2 the “Percent Effect” value was 77.54%. For Cc1cnc(CNC(=O)[C@@]23CCO[C@@H]2CCN(C2CCCC2)C3)cn1.O=C(O)C(F)(F)F, the “Percent Effect” value was 35.39%. With CC(=O)N1C(CN2CCCC2)C[C@@H]2CN(C(=O)c3ccoc3)CC[C@@H]21.O=C(O)C(F)(F)F (stereo partly specified) the “Percent Effect” value was -8.828%. In the case of O=C(C1CCCO1)N1CCc2ncnc(NC3CCC3)c2CC1.O=C(O)C(F)(F)F (stereo unspecified), the “Percent Effect” value is reported as -8.605%. With Cc1ccc(CN(C)C(=O)c2n[nH]c(N)c2-c2ccccc2)o1 the “Percent Effect” value was -6.81%. With CC(=O)N1N=C(c2ccccc2)OC1C(=O)NCCc1ccc(C)cc1 (stereo unspecified) the “Percent Effect” value was 30.4%. COCCCNC(=O)Cn1c(C)cc(=O)n2nc(-c3cccs3)nc12 was tested, and the “Percent Effect” value was 14.25%. In the case of CC(=O)N[C@@H]1CN(C(=O)c2cccc(C(F)(F)F)c2)C[C@H]1O, the “Percent Effect” value is reported as -5.977%. O=C(O)C(F)(F)F.O=C(O)C(F)(F)F.O=C1CO[C@@H]2CN(CC3CCOCC3)C[C@H]2N1Cc1ccncc1 was tested, and the “Percent Effect” value was -5.107%. In the case of Cc1nc(CN2CCO[C@@H]3CN(Cc4ccccn4)CC[C@@H]3C2)cs1.O=C(O)C(F)(F)F.O=C(O)C(F)(F)F, the “Percent Effect” value is reported as -0.9653%. In the case of CC(C)(C)c1nc(CN2CCCC2c2nnc3ccccn23)no1 (stereo unspecified), the “Percent Effect” value is reported as 0.5342%. Br.Cc1cc(C)nc(NCCC(=O)NCCn2ccnc2C)n1 was tested, and the “Percent Effect” value was -9.93%. With CS(=O)(=O)N1CC[C@H]2OCC[C@@]2(C(=O)NCCc2ccccn2)C1.O=C(O)C(F)(F)F the “Percent Effect” value was -5.552%. With Br.O=C(O)c1csc(NCCc2ccccc2)n1 the “Percent Effect” value was 78.91%. For Cc1cc(Cc2ccccc2)cc(C2CCCNC2)n1 (stereo unspecified), the “Percent Effect” value was -1.453%. COc1ccc(CN2CCC(c3cc(O)nc(C)n3)C2)c(OC)c1.O=C(O)CC(O)(CC(=O)O)C(=O)O (stereo unspecified) was tested, and the “Percent Effect” value was -19.34%. COc1cccc(CN(C)Cc2ccccc2C#N)c1OC was tested, and the “Percent Effect” value was -6.46%. Cc1ccc(-c2nc(CNCCn3cccn3)cs2)o1 was tested, and the “Percent Effect” value was 26.99%. O=C(CN1CCN(c2ccc3nncn3n2)CC1)NC1CCCC1 was tested, and the “Percent Effect” value was 59.84%. With Cc1cc(CCC(=O)Nc2nncs2)nc(C2CCCN2)n1.Cl (stereo unspecified) the “Percent Effect” value was -11.36%. Cc1cnn(CC(=O)NCC2CCN(c3cc(Cl)ccc3C)C2)c1 (stereo unspecified) was tested, and the “Percent Effect” value was 0.4801%. CCCS(=O)(=O)NCCn1ccc(-c2cccs2)n1 was tested, and the “Percent Effect” value was -4.478%. N#Cc1cc(NC(=O)c2ccsc2)ccc1N1CCC(O)CC1 was tested, and the “Percent Effect” value was 11.62%. For CNC(=O)[C@@H]1C[C@H]2CN(Cc3nccs3)C[C@H]2N1C.O=C(O)C(F)(F)F.O=C(O)C(F)(F)F, the “Percent Effect” value was -19.94%. For O=C(CN1CCCCC1Cn1cncn1)Nc1ccncc1 (stereo unspecified), the “Percent Effect” value was -9.468%. In the case of CC(Sc1nncn1C)C(=O)NCCCOc1ccc(F)cc1 (stereo unspecified), the “Percent Effect” value is reported as 9.016%. With c1cnnc(N2CCCC2CNCc2nc(-c3ccco3)no2)c1 (stereo unspecified) the “Percent Effect” value was 13.72%. For NC(=O)CN1CCC(c2csc(Nc3cnccn3)n2)CC1, the “Percent Effect” value was -13.81%. CC(C)(C)c1cc(NC(=O)CN2CCCC2Cn2cncn2)on1 (stereo unspecified) was tested, and the “Percent Effect” value was 2.377%. For Cc1ccc(Cl)cc1N1CCC(CNC(=O)CCn2ccnc2)C1 (stereo unspecified), the “Percent Effect” value was 172.3%. For CCn1cc(CNc2ccc(N(C)CCOC)cn2)cn1, the “Percent Effect” value was 57.45%. O=C(O)C(F)(F)F.c1ccc(CN2Cc3nccn3CC(Cn3cncn3)C2)nc1 (stereo unspecified) was tested, and the “Percent Effect” value was -29.71%. Cc1nccn1-c1cccc(C2CCCN2)n1.Cl (stereo unspecified) was tested, and the “Percent Effect” value was -11.58%. With O=C(O)C(F)(F)F.O=C(O)C(F)(F)F.O=C(O)C(F)(F)F.O=C1NC2(CCN(Cc3cccnc3)CC2)CC1c1cccnc1 (stereo unspecified) the “Percent Effect” value was -25.56%. With CC(=O)Nc1ccc(OCc2noc(C(=O)N3CCCCC3)n2)cc1 the “Percent Effect” value was 65.04%. In the case of COCC1CC2(CCN(c3cccc(C)n3)CC2)CN1C(C)C.O=C(O)C(F)(F)F.O=C(O)C(F)(F)F (stereo unspecified), the “Percent Effect” value is reported as 24.58%. With COCCCNC(=O)CN(C)C(=O)c1cc(Cl)ccc1O the “Percent Effect” value was 100.8%. In the case of Cn1cc(C[C@H]2[C@H](N3CCOCC3)CCN2C(=O)c2ccco2)cn1.O=C(O)C(F)(F)F, the “Percent Effect” value is reported as 6.591%. Cc1ncc(CN(C)Cc2nc3cc(Cl)ccc3n2C)s1 was tested, and the “Percent Effect” value was 61.31%. For Fc1cnc(N2CCCC3(CN(Cc4ccncc4)CCO3)C2)nc1.O=C(O)C(F)(F)F.O=C(O)C(F)(F)F (stereo unspecified), the “Percent Effect” value was 10.78%. For Cc1cnc(N2Cc3nccn3CC(Cn3ncccc3=O)C2)nc1.O=C(O)C(F)(F)F (stereo unspecified), the “Percent Effect” value was -35.14%. In the case of COCCn1ccc2ccc(C(=O)N3CCN(C(C)=O)CC3)cc21, the “Percent Effect” value is reported as 4.647%. In the case of CC(C)n1ccnc1CN1CCOC(CCc2ccccc2)C1 (stereo unspecified), the “Percent Effect” value is reported as -0.01061%. Cc1noc([C@]23COC[C@H]2CN(C(=O)CN(C)C)C3)n1.O=C(O)C(F)(F)F was tested, and the “Percent Effect” value was 15.78%. O=C(O)C(F)(F)F.O=C(O)C(F)(F)F.O=C1COC2(CCN(CC3CCOCC3)CC2)CN1Cc1ccccn1 was tested, and the “Percent Effect” value was -24.93%. For CN(Cc1ccc(-n2cccn2)cc1)C[C@@H]1CCCN2CCCC[C@H]12, the “Percent Effect” value was -24.54%. In the case of COc1cc(COCC2CCN(Cc3ccccn3)CC2)cc(OC)c1.O=C(O)C(=O)O, the “Percent Effect” value is reported as -10.83%. With CCc1ccc(CN2C[C@H](OCC(=O)N(C)C)[C@H]3COC[C@H]32)o1.O=C(O)C(F)(F)F the “Percent Effect” value was 13.05%. For O=C(CCC1CCCO1)NCCCC(=O)Nc1ccc(Cl)cc1 (stereo unspecified), the “Percent Effect” value was 104.2%. With CCc1cnc(N2Cc3cnc(C(C)(C)C)nc3C2)nc1 the “Percent Effect” value was 15.36%. Cc1cc(CN2CCCC2c2noc(C3CC3)n2)c2ccccc2n1 (stereo unspecified) was tested, and the “Percent Effect” value was 31.64%. With Cc1nc(N2CCCC2)nc2c1CCN(Cc1nccn1C)CC2.O=C(O)C(F)(F)F the “Percent Effect” value was -10.58%. In the case of COCc1nn(C(C)C)c2c1CCN(Cc1nccs1)C2.O=C(O)C(F)(F)F, the “Percent Effect” value is reported as -16.62%. With O=C(C1CCC1)N1CC[C@H](O)[C@@H]1Cc1cccnc1.O=C(O)C(F)(F)F the “Percent Effect” value was 0.09339%. With O=C(O)C(F)(F)F.O=C(c1cnccn1)N1C[C@@H]2C[C@@H](c3nc(C4CC4)cs3)O[C@@H]2C1 the “Percent Effect” value was 1.274%. In the case of Cc1nn(CC(=O)Nc2cccc(F)c2)c(N)c1C#N, the “Percent Effect” value is reported as 4.908%. For CC[C@@H]1N(Cc2ccc(C)o2)CCC[C@]12CCC(=O)N2CCOC.O=C(O)C(F)(F)F, the “Percent Effect” value was -28.97%. For CC(C)NC(=O)N1CCC2(CCC(=O)N2CCN(C)C)CC1.O=C(O)C(F)(F)F, the “Percent Effect” value was -12.81%. In the case of COc1ncccc1C(=O)N1CC[C@H]2C[C@H](c3nnc(C)[nH]3)O[C@@H]2C1.O=C(O)C(F)(F)F, the “Percent Effect” value is reported as -43.18%. For CN(C)[C@@H]1CN(C(=O)Cc2ccsc2)[C@@H]2CCCO[C@H]12.O=C(O)C(F)(F)F, the “Percent Effect” value was 1.941%. With O=C(CN1C(=O)CCNC1=O)N1CCOC(c2ccc(F)cc2)C1 (stereo unspecified) the “Percent Effect” value was 12.93%. CNC(=O)[C@H]1C[C@@H]2CCN(Cc3ccncc3)C[C@H]2O1.O=C(O)C(F)(F)F.O=C(O)C(F)(F)F was tested, and the “Percent Effect” value was -3.411%. With CS(=O)(=O)N1CCC(C(=O)NC(Cc2ccsc2)c2ccccn2)CC1 (stereo unspecified) the “Percent Effect” value was -2.015%. For CC(C)Nc1nc(N2CCCC2)nc2c1CN(c1ncc(F)cn1)CC2, the “Percent Effect” value was 18.45%. With Cc1cccnc1CN1CC[C@H](Oc2cccc(F)c2)[C@@](C)(O)C1 the “Percent Effect” value was 104.4%. With CCN(CC)c1ccc(NS(=O)(=O)c2cccnc2)cn1 the “Percent Effect” value was 61.96%. In the case of CC1=N[C@@]2(CC[C@@H]3CNC[C@@H]32)C(=O)N1CC(C)C.O=C(O)C(F)(F)F, the “Percent Effect” value is reported as -9.466%. For Cc1ccc(-c2nc(CN3CCCC(Cn4cncn4)C3)cs2)o1 (stereo unspecified), the “Percent Effect” value was 9.33%. For CCn1cc(NC(=O)c2cccc(CN3C[C@@H](C)O[C@@H](C)C3)c2)nn1, the “Percent Effect” value was 87.48%. With Cc1ccc(CNC2CCc3[nH]c(=O)ccc3C2)cc1C.O=C(O)C(F)(F)F (stereo unspecified) the “Percent Effect” value was -33.52%. In the case of CC(C)c1cc(C(=O)NCC2CCCN(C(C)C)C2)n(C)n1.Cl (stereo unspecified), the “Percent Effect” value is reported as -0.8268%. For O=C(C[C@@H]1COC[C@H]2CN(C(=O)c3cccnc3)C[C@@H]12)N1CCOCC1.O=C(O)C(F)(F)F, the “Percent Effect” value was -5.703%. For Cc1cc(C)n(CC2CCCN2CC(=O)Nc2cc(C(C)C)no2)n1 (stereo unspecified), the “Percent Effect” value was 66.41%. In the case of O=C(O)C(F)(F)F.O=C(c1ccncc1F)N1CC[C@@H]2OC(COCC3CC3)CC[C@@H]21 (stereo partly specified), the “Percent Effect” value is reported as -24.6%.
